# Laboratory results taken from the supplement of paper PMC8728848.
# The entries come from a sample that favours the strongest signals as a whole.
# Legend:
# Test in all cases: glycan array binding signal (z-score within array); higher = stronger binding
# [1] = tested on: GlcNAc(a1-6)Gal(b1-4)GlcNAc; settings: glycan notation: IUPAC condensed, linker removed; mutation: D138V, E140I
# Procedure, shortened: (§1)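 The binding signal is a Z-score computed within each array and averaged over linkers. Arrays of the same protein sequence at different concentrations or buffers were also averaged together. Data originate from 3228 arrays in the Consortium for Functional Glycomics database, kept only where the protein sequence was available.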
# [2] = tested on: GlcNAc(b1-2)Gal(b1-3)GalNAc; settings: glycan notation: IUPAC condensed, linker removed
# Procedure, shortened: as §1
# [3] = tested on: GlcNAc(b1-2)Man(a1-3)[GlcNAc(b1-2)Man(a1-6)]Man(b1-4)GlcNAc(b1-4)GlcNAc; settings: glycan notation: IUPAC condensed, linker removed
# Procedure, shortened: as §1
# [4] = tested on: GlcNAc(b1-2)Man(a1-3)[GlcNAc(b1-4)][GlcNAc(b1-2)Man(a1-6)]Man(b1-4)GlcNAc(b1-4)[Fuc(a1-6)]GlcNAc; settings: glycan notation: IUPAC condensed, linker removed
# Procedure, shortened: as §1
# [5] = tested on: GlcNAc(b1-2)[GlcNAc(b1-4)]Man(a1-3)[GlcNAc(b1-4)][GlcNAc(b1-2)Man(a1-6)]Man(b1-4)GlcNAc(b1-4)GlcNAc; settings: glycan notation: IUPAC condensed, linker removed; mutation: R125K
# Procedure, shortened: as §1
# [6] = tested on: GlcNAc(b1-2)[GlcNAc(b1-6)]Man(a1-6)[GlcNAc(b1-2)Man(a1-3)][GlcNAc(b1-4)]Man(b1-4)GlcNAc(b1-4)GlcNAc; settings: glycan notation: IUPAC condensed, linker removed
# Procedure, shortened: as §1
# [7] = tested on: GlcNAc(b1-2)[GlcNAc(b1-6)]Man(a1-6)[GlcNAc(b1-4)][GlcNAc(b1-2)Man(a1-3)]Man(b1-4)GlcNAc(b1-4)GlcNAc; settings: glycan notation: IUPAC condensed, linker removed; mutation: R125K
# Procedure, shortened: as §1
# [8] = tested on: GlcNAc(b1-3)Gal(b1-4)GlcNAc(b1-3)Gal(b1-4)GlcNAc(b1-3)Gal(b1-4)GlcNAc(b1-2)Man(a1-3)[GlcNAc(b1-3)Gal(b1-4)GlcNAc(b1-3)Gal(b1-4)GlcNAc(b1-3)Gal(b1-4)GlcNAc(b1-2)Man(a1-6)]Man(b1-4)GlcNAc(b1-4)[Fuc(a1-6)]GlcNAc; settings: glycan notation: IUPAC condensed, linker removed
# Procedure, shortened: as §1
# [9] = tested on: GlcNAc(b1-3)Gal(b1-4)GlcNAc(b1-3)Gal(b1-4)GlcNAc(b1-3)Gal(b1-4)GlcNAc(b1-3)Gal(b1-4)GlcNAc(b1-2)Man(a1-3)[GlcNAc(b1-3)Gal(b1-4)GlcNAc(b1-3)Gal(b1-4)GlcNAc(b1-3)Gal(b1-4)GlcNAc(b1-3)Gal(b1-4)GlcNAc(b1-2)Man(a1-6)]Man(b1-4)GlcNAc(b1-4)GlcNAc; settings: glycan notation: IUPAC condensed, linker removed; mutation: R125K
# Procedure, shortened: as §1
# [10] = tested on: GlcNAc(b1-3)Gal(b1-4)GlcNAc; settings: glycan notation: IUPAC condensed, linker removed
# Procedure, shortened: as §1
# GlcNAc(b1-3)Gal = settings: glycan notation: IUPAC condensed, linker removed
# Procedure, shortened: as §1
# [11] = tested on: GlcNAc(b1-2)Man(a1-3)[GlcNAc(b1-2)Man(a1-6)]Man(b1-4)GlcNAc(b1-4)[Fuc(a1-6)]GlcNAc; settings: glycan notation: IUPAC condensed, linker removed
# Procedure, shortened: as §1
# [12] = tested on: GlcNAc(b1-2)Man(a1-3)[GlcNAc(b1-4)][GlcNAc(b1-2)Man(a1-6)]Man(b1-4)GlcNAc(b1-4)GlcNAc; settings: glycan notation: IUPAC condensed, linker removed
# Procedure, shortened: as §1
# [13] = tested on: GlcNAc(b1-3)Gal(b1-4)GlcNAc(b1-2)[GlcNAc(b1-3)Gal(b1-4)GlcNAc(b1-6)]Man(a1-6)[GlcNAc(b1-3)Gal(b1-4)GlcNAc(b1-2)Man(a1-3)]Man(b1-4)GlcNAc(b1-4)GlcNAc; settings: glycan notation: IUPAC condensed, linker removed
# Procedure, shortened: as §1
# [14] = tested on: GlcNAc(b1-3)Gal(b1-4)GlcNAc(b1-3)Gal(b1-4)GlcNAc(b1-2)Man(a1-3)[GlcNAc(b1-3)Gal(b1-4)GlcNAc(b1-3)Gal(b1-4)GlcNAc(b1-2)Man(a1-6)]Man(b1-4)GlcNAc(b1-4)[Fuc(a1-6)]GlcNAc; settings: glycan notation: IUPAC condensed, linker removed
# Procedure, shortened: as §1
# [15] = tested on: GlcNAc(b1-3)Gal(b1-4)GlcNAc(b1-3)Gal(b1-4)GlcNAc(b1-3)Gal(b1-4)GlcNAc(b1-2)Man(a1-3)[GlcNAc(b1-3)Gal(b1-4)GlcNAc(b1-3)Gal(b1-4)GlcNAc(b1-3)Gal(b1-4)GlcNAc(b1-2)Man(a1-6)]Man(b1-4)GlcNAc(b1-4)GlcNAc; settings: glycan notation: IUPAC condensed, linker removed
# Procedure, shortened: as §1
# [16] = tested on: GlcNAc(b1-3)Gal(b1-4)GlcNAc(b1-3)Gal(b1-4)GlcNAc(b1-3)Gal(b1-4)GlcNAc(b1-2)[GlcNAc(b1-3)Gal(b1-4)GlcNAc(b1-3)Gal(b1-4)GlcNAc(b1-3)Gal(b1-4)GlcNAc(b1-6)]Man(a1-6)[GlcNAc(b1-3)Gal(b1-4)GlcNAc(b1-3)Gal(b1-4)GlcNAc(b1-3)Gal(b1-4)GlcNAc(b1-2)Man(a1-3)]Man(b1-4)GlcNAc(b1-4)[Fuc(a1-6)]GlcNAc; settings: glycan notation: IUPAC condensed, linker removed
# Procedure, shortened: as §1
# [17] = tested on: GlcNAc(b1-3)Gal(b1-4)GlcNAc(b1-3)Gal(b1-4)GlcNAc; settings: glycan notation: IUPAC condensed, linker removed
# Procedure, shortened: as §1
# GlcNAc(b1-3)Gal(b1-4)Glc = settings: glycan notation: IUPAC condensed, linker removed
# Procedure, shortened: as §1
# Sequence of Neurocan (Homo sapiens), O14594 (O14594 other isoform, or with tags, fused parts or gaps): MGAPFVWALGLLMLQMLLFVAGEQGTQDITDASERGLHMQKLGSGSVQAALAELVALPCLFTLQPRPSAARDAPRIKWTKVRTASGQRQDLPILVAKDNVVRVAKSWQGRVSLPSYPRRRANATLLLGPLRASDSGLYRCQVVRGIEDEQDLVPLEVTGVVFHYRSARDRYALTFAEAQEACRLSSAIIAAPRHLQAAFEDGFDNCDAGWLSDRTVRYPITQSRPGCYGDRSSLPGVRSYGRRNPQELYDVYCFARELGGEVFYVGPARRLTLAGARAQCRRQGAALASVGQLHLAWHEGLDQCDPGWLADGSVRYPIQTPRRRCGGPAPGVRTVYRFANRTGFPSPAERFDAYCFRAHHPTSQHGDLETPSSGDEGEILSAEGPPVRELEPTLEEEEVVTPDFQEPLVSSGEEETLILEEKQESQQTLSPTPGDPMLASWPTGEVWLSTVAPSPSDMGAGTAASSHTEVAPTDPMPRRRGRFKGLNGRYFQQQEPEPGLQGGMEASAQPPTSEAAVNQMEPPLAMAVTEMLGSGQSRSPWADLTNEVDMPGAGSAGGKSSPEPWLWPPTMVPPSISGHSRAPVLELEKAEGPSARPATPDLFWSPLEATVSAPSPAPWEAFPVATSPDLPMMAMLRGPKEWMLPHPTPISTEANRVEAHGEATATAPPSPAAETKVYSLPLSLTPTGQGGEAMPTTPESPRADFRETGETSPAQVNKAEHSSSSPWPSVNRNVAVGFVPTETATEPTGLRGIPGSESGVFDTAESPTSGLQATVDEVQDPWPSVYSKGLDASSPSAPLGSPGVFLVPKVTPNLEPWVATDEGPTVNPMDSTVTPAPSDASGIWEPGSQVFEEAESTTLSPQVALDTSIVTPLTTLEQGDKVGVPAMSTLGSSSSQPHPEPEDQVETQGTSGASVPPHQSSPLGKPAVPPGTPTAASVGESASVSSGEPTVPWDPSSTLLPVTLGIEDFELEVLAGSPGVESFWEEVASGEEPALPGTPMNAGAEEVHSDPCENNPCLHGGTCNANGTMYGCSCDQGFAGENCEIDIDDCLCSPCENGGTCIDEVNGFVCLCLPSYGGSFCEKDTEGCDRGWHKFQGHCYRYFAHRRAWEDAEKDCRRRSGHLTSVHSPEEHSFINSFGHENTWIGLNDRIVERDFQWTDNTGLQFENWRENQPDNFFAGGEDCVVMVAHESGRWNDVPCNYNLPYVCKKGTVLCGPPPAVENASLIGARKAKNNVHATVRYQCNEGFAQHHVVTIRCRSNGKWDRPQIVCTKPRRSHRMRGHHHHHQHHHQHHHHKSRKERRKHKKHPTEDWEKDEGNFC
# Sequence of PILRb (Mus musculus), Q2YSF2 (Q2YSF2 entry or part of it): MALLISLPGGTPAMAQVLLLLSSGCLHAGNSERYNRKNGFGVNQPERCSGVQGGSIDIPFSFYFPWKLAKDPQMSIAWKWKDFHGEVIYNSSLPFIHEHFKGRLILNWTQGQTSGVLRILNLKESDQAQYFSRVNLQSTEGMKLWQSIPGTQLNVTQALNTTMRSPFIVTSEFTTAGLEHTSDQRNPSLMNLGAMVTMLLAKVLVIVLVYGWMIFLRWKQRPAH
# Sequence of 6RG (Lolium perenne) (chain, as listed by the source): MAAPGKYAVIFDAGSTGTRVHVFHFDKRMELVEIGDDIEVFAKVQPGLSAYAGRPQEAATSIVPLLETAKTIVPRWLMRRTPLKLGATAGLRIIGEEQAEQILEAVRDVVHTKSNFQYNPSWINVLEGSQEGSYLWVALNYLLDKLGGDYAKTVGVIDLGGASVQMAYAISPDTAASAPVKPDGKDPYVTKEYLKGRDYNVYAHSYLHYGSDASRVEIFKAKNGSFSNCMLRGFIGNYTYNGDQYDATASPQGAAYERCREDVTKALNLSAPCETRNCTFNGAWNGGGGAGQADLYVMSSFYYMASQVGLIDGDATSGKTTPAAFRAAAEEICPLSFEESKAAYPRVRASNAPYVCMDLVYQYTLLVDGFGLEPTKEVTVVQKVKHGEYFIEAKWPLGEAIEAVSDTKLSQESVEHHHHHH
# Sequence of C3b (Homo sapiens), P01024 (P01024 23-667): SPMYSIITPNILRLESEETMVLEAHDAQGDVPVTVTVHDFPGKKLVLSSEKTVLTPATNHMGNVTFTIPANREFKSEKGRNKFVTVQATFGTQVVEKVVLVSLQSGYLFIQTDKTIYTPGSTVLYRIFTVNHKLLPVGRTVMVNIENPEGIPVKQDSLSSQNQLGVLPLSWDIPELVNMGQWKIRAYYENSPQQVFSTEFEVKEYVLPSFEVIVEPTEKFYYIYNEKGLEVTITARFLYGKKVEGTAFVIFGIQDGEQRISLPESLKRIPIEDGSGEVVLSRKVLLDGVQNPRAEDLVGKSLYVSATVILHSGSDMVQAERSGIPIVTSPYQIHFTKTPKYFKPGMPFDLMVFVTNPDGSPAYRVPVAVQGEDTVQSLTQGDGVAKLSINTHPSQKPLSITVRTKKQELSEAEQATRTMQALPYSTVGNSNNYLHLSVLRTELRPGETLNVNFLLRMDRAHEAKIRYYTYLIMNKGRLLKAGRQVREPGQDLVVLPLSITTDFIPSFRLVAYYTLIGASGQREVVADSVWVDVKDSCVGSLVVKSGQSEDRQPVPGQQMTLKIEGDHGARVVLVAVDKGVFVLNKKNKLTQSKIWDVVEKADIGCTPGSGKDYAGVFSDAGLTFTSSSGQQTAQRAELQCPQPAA
# Sequence of wLAT-1A (Homo sapiens), Q01650 (Q01650 whole entry): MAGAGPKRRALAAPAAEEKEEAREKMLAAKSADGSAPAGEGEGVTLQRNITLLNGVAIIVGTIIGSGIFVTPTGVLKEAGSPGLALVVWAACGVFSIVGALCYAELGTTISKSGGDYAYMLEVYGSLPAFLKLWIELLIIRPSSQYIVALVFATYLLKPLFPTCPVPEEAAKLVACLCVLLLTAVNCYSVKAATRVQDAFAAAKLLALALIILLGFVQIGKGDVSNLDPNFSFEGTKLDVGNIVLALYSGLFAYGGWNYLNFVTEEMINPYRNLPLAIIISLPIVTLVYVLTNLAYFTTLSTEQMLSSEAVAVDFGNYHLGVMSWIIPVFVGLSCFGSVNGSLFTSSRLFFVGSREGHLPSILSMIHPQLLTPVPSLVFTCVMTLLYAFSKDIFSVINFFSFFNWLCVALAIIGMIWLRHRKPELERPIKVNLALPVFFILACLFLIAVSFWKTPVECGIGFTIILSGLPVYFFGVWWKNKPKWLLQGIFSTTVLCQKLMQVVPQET
# Sequence of Regenerating Gene IV (Homo sapiens), Q9BYZ8 (Q9BYZ8 whole entry, looked up): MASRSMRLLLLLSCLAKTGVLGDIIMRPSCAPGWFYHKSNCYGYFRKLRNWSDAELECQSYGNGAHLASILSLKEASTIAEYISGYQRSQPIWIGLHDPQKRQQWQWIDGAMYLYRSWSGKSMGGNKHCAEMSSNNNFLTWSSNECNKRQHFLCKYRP
# Sequence of Avaren (Actinomycete K97) (chain, as listed by the source): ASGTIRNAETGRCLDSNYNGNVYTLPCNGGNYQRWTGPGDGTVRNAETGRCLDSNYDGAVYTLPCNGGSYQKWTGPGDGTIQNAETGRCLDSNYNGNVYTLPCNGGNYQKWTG
# Sequence of SRLC (Mus musculus), Q8VIF6 (Q8VIF6 other isoform, or with tags, fused parts or gaps): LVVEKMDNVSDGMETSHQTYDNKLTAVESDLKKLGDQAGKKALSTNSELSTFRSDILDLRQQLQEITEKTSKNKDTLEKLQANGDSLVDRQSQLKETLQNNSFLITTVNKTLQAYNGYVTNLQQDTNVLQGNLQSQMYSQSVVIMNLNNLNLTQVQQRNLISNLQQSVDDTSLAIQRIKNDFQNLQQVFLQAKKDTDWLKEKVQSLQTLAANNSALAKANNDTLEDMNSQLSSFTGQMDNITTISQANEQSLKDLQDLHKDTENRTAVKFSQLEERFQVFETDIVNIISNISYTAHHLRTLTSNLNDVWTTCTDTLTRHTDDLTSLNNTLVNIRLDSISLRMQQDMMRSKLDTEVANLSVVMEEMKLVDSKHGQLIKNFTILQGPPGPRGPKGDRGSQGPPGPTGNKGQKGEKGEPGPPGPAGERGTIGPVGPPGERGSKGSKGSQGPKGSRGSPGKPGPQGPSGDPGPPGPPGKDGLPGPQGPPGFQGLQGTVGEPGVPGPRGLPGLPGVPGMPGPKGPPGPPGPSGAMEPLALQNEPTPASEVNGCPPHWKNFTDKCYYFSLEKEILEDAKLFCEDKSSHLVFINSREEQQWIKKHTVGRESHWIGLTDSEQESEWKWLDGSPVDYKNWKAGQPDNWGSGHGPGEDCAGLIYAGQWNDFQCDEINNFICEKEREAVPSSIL
# Sequence of CHT (Homo sapiens) (chain, as listed by the source): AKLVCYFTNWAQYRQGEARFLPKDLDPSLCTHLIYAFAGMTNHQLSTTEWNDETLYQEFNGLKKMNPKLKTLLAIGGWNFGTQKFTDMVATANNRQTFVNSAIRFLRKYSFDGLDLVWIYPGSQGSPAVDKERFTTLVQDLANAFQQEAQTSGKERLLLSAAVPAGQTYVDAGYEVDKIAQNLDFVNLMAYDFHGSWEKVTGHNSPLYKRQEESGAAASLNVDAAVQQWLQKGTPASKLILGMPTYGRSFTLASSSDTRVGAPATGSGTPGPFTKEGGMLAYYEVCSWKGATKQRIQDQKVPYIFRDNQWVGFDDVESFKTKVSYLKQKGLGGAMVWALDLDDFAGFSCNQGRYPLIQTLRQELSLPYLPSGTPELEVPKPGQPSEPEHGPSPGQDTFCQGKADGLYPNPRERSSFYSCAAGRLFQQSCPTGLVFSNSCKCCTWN
substance,measurement,setting,value
CHT (Homo sapiens),glycan array binding signal (z-score),[1],-0.177
"C3b (Homo sapiens), P01024",glycan array binding signal (z-score),[2],-0.291
"Siglec-8 (Homo sapiens), Q9NYZ4",glycan array binding signal (z-score),[3],-0.041
same,glycan array binding signal (z-score),[4],0.376
same,glycan array binding signal (z-score),[5],5.14
same,glycan array binding signal (z-score),[6],-0.061
same,glycan array binding signal (z-score),[7],-0.415
same,glycan array binding signal (z-score),[8],0.693
same,glycan array binding signal (z-score),[9],-0.017
"Neurocan (Homo sapiens), O14594",glycan array binding signal (z-score),[3],-0.834
same,glycan array binding signal (z-score),[10],-1.33
same,glycan array binding signal (z-score),GlcNAc(b1-3)Gal,-0.097
"PILRb (Mus musculus), Q2YSF2",glycan array binding signal (z-score),[11],0.569
same,glycan array binding signal (z-score),[10],-0.214
Avaren (Actinomycete K97),glycan array binding signal (z-score),[12],-0.134
MpAFP RI GFP (Marinomonas primoryensis),glycan array binding signal (z-score),[13],5.77
same,glycan array binding signal (z-score),[14],2.86
same,glycan array binding signal (z-score),[15],4.26
same,glycan array binding signal (z-score),[16],1.39
6RG (Lolium perenne),glycan array binding signal (z-score),[17],-0.272
"SRLC (Mus musculus), Q8VIF6",glycan array binding signal (z-score),[17],-0.205
"wLAT-1A (Homo sapiens), Q01650",glycan array binding signal (z-score),GlcNAc(b1-3)Gal(b1-4)Glc,-0.411
"Regenerating Gene IV (Homo sapiens), Q9BYZ8",glycan array binding signal (z-score),GlcNAc(b1-3)Gal,-0.345
